Hit rate of the full screen: of about 5,500 compounds, about 2,000 (36%) were called active. Not shown: some 18% with an inconclusive outcome. No stated cut-off is given here; in the data, active means normalized growth mostly below about 0.91 (no sharp cut-off); inconclusive means no clear call, values can overlap the other calls; inactive means mostly above about 0.92. Some of the results follow.
Test: chemical genetic growth profiling, strain panel (AID 1159580);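 further: tested at 20 µM; growth read once vehicle control cultures reached saturation at 30 °C; 1 = growth at the plate median or of vehicle wells; lower values mean less growth of the strain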
Details: S. cerevisiae deletion strains, growth OD

Measured: normalized growth

O=c1[nH]c(=O)n([C@H]2C[C@H](O)[C@@H](CO)O2)cc1Br
inactive: locus YAL013W, strain DEP1, active compounds read low 1 | locus YAL040C, strain CLN3, active compounds read low 1.08 | locus YDR363W, strain ESC2, active compounds read low 1.01 | locus YER002W, strain NOP16, active compounds read low 1.01 | locus YNL175C, strain NOP13, active compounds read low 1 | locus YNL197C, strain WHI3, active compounds read low 1 | locus YNL224C, strain SQS1, active compounds read low 1 | locus YNL322C, strain KRE1, active compounds read low 1.02 | locus YOR083W, strain WHI5 (second series), active compounds read low 0.991
